Measured values taken from PubChem BioAssay.

Experiments:
[1] = system: Botulinum neurotoxin type F light chain protease (Clostridium botulinum); assay: Botulinum neurotoxin type F light chain protease inhibition, multiplex microsphere flow cytometry, validation set (AID 588459); conditions: multiplex microsphere protease substrate cleavage assay, at 10 µM, hits give high values
[2] = target: Botulinum neurotoxin type A (Clostridium botulinum) (UniProt P0DPI0); assay: BoNT/A light chain protease inhibitors, biochemical, multiplex microsphere flow cytometry, validation set (AID 588460); conditions: at 10 µM, hits give high values
Sequence of Botulinum neurotoxin type A (Clostridium botulinum) (P0DPI0 whole entry, looked up): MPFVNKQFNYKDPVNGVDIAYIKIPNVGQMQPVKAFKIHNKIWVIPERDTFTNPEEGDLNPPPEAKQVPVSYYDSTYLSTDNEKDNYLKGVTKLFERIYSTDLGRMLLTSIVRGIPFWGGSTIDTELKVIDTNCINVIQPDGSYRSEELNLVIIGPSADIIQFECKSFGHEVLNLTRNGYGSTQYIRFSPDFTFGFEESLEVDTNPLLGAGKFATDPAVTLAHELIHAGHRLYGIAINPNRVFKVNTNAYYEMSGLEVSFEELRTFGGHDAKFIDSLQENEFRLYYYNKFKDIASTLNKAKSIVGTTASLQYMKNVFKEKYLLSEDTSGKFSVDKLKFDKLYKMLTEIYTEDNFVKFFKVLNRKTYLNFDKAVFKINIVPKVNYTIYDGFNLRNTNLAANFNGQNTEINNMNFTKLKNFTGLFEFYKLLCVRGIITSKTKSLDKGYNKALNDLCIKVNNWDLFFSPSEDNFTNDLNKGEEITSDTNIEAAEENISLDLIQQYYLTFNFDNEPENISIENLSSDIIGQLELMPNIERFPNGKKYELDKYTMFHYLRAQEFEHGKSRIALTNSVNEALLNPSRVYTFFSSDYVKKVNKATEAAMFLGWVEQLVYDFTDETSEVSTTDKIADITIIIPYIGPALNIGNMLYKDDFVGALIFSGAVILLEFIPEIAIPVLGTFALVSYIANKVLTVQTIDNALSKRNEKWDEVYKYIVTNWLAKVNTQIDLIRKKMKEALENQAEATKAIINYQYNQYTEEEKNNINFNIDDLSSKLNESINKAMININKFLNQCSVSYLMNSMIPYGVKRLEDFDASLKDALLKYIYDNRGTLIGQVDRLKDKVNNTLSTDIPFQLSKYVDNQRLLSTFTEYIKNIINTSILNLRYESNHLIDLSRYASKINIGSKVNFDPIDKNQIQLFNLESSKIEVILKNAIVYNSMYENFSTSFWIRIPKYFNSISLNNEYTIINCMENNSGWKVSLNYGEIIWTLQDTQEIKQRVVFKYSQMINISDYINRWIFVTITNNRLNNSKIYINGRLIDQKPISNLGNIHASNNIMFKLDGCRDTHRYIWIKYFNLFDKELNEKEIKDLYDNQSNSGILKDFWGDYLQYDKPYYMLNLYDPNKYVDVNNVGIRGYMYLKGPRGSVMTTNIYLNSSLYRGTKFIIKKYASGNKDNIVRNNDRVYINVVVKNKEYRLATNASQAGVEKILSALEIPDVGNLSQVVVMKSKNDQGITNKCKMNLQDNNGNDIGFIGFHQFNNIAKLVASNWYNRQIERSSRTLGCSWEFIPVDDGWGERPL

[3] = target: Lethal factor (Bacillus anthracis) (UniProt P15917); assay: Lethal factor protease inhibitors, Bacillus anthracis, multiplex microsphere cleavage assay, validation set (AID 588461); conditions: flow cytometry, at 10 µM, hits give high values
Sequence of Lethal factor (Bacillus anthracis) (P15917 whole entry, looked up): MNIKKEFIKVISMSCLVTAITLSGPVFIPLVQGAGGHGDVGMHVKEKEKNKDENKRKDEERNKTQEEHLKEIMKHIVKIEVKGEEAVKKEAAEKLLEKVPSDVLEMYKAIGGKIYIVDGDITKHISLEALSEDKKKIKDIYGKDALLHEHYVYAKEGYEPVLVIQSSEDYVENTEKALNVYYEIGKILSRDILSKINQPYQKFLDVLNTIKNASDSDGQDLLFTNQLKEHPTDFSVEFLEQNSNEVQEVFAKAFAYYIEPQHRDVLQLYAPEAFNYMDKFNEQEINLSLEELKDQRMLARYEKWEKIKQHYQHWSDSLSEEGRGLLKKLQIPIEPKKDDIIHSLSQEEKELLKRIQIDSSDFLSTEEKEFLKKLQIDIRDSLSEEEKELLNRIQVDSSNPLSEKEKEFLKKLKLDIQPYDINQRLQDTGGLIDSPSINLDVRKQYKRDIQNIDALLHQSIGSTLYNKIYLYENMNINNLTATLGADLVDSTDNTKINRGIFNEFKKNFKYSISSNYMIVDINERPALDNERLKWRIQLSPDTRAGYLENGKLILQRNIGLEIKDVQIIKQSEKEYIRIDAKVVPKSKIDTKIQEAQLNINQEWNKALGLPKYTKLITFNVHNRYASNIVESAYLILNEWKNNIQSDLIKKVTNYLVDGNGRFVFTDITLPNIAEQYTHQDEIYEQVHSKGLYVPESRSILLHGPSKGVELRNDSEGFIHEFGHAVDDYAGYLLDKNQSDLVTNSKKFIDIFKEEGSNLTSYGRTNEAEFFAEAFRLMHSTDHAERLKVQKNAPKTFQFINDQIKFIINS

Measured: inhibition

O=c1cnn([C@@H]2O[C@H](CO)[C@@H](O)[C@H]2O)c(=O)[nH]1
inactive: [1] -0.1% | [2] 1.8% | [3] 5.4%

CCc1cc(C(N)=S)ccn1
inactive: [1] 1.9% | [2] 0.9% | [3] -2.7%

CCOC(=O)C1(CCCc2ccccc2)CCN(C2CCN(C(C)=O)CC2)CC1
inactive: [1] 0.1% | [2] 1.4% | [3] -6.4%

COc1cc(C(=S)N(C)C)ccc1O
inactive: [1] -3.2% | [2] -0.9% | [3] -2%

CCC(=O)Oc1ccc(/C(CC)=C(\CC)c2ccc(OC(=O)CC)cc2)cc1
inactive: [1] -2% | [2] 0.1% | [3] -0.2%

CCOc1cc2oc(=O)c3c(c2cc1Cl)CCC3
inactive: [1] 3% | [2] -0.7% | [3] -2.7%

O=C(CCc1c[nH]c2ccccc12)NCc1ccco1
inactive: [1] 2.9% | [2] 0.2% | [3] 5.8%

O=C(/C=C/c1ccco1)NCc1ccc2c(c1)OCO2
inactive: [1] -2.9% | [2] -0.4% | [3] 6.8%

Fc1ccc(-c2cc(-c3ccccc3)nc(-n3cccn3)n2)cc1
inactive: [1] -6.3% | [2] -0.2% | [3] 2.3%

COC(=O)c1cc(OC)c(OC)cc1NC(=O)CN1C(=O)c2ccccc2C1=O
inactive: [1] -3.5% | [2] -1% | [3] -5.5%

Cn1c(=O)[nH]c(=O)c2c1nc(Br)n2CCCO
inactive: [1] 2.3% | [2] 0.7% | [3] -5.7%

CCOc1ccc(NC(=O)N[C@@H](CCSC)C(=O)OC)cc1
inactive: [1] -0.6% | [2] -1.8% | [3] -4.6%

Cc1cccc(C(=O)c2cccc(C)c2)c1
inactive: [1] -4.8% | [2] -0.8% | [3] -11.4%

CC/C(=C(\c1ccc(O)cc1)c1ccc(OCCN(C)C)cc1)c1ccccc1
inactive: [1] 2.7% | [2] -0.2% | [3] -2.3%

CC1=NN(c2ccccc2)C(=O)C1
inactive: [1] 1.1% | [2] -3% | [3] 1.8%

OCCN(CCO)c1ccc2ccccc2c1
inactive: [1] -1.3% | [2] -1.2% | [3] -6.6%

C(=C/c1nccc2c1[nH]c1ccccc12)/c1ccc2c(c1)OCO2
inactive: [1] 3.2% | [2] 6.7% | [3] -1.4%

CC(C)CCn1c(N2CCc3ccccc3C2)nc2c1c(=O)[nH]c(=O)n2C
inactive: [1] -1.6% | [2] 0.3% | [3] 4%

Cc1ccc2nc3c(cc(C(=O)NCC4CCCO4)c(=N)n3CCCOC(C)C)c(=O)n2c1 (stereo not drawn)
inactive: [1] 3.3% | [2] -0.1% | [3] -4%

Cc1ccc2c(c1C)NC(C(=O)O)C1CC=CC21 (stereo not drawn)
inactive: [1] -5.3% | [2] -1.9% | [3] -13.2%

C=CCN1C(=O)c2oc3ccccc3c(=O)c2C1c1ccc(O)c(OC)c1 (stereo not drawn)
inactive: [1] -1.5% | [2] -0.6% | [3] 1.1%

Cc1nc(N)sc1C(=O)N/N=C/c1ccco1
inactive: [1] -4.3% | [2] 0.1% | [3] 0.8%

Nc1cccc(C(=O)O)c1
inactive: [1] -0.6% | [2] -0.3% | [3] 3.3%

COc1cc(CNc2ccc(C)c(C)c2)cc(OC)c1OC
inactive: [1] 1.8% | [2] 0.5% | [3] -8.9%

O=C(c1cccc2ccccc12)C1CCCN(C(=O)CCN2CCCO2)C1 (stereo not drawn)
inactive: [1] 1.2% | [2] 1.1% | [3] 2.5%

CC1(C)Cc2ccccc2-c2n[nH]c(=S)n21
inactive: [1] -0.3% | [2] 0.5% | [3] 1.7%

Cn1cnc2c1c(=O)n(CC(O)CO)c(=O)n2C (stereo not drawn)
inactive: [1] -0.3% | [2] 0% | [3] -1.4%

Cc1cc(OC(C(=O)O)c2ccccc2)c2c(C)c(Cc3ccccc3)c(=O)oc2c1 (stereo not drawn)
inactive: [1] 2% | [2] -0.1% | [3] 1.7%

CN=C(NC#N)NCCSCc1nc[nH]c1C
inactive: [1] -0.4% | [2] 0.9% | [3] -3.5%

COc1ccc2cc(C(=O)Nc3ccc(S(N)(=O)=O)cc3)sc(=O)c2c1OC
inactive: [1] 4.2% | [2] 0.6% | [3] 1.5%

COCCN(CCOC)Cc1c(C)[nH]c2c(C)c(C)ccc2c1=O
inactive: [1] 3.4% | [2] -0.6% | [3] -0.3%
